According to PubChem BioAssay (NCATS):
Records with an inconclusive call do not appear. Activity calls are given as the source filed them. Calls follow the shape of the dose curve; as a rule, active = well fitted curve in the direction sought with a large enough effect; inconclusive = small, poorly fitted or top-dose-only effect, or another doubt; inactive = no such curve, though single readings can be large; an effect the other way counts as inactive or inconclusive.

Tests used:
[1] = HEK-293 Cancer Cell Toxicity qHTS against the NCATS CANVASS Library (AID 1347355); also: series mostly up to about 46 µM; nearly all actives have a fitted effect of over 65% in size
Summary of the method: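 First, 1000 cells go into each well and rest for 4 hours. Next, an 11-point dilution range is pinned in. Plates then incubate 72 hours before CellTiter-Glo addition and luminescence reading.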

[2] = HPAF-II 24hr Apoptosis Induction qHTS against the NCATS CANVASS Library (AID 1347356)
Summary of the method: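 Cells seeded at 500 per well, then compounds pin-transferred in an 11-point concentration series. After 24 hours at 37 degrees C, Caspase-Glo 3/7 was added and luminescence measured following 15 min at room temperature.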

[3] = HEK293 18hr Apoptosis Induction qHTS against the NCATS CANVASS Library (AID 1347357)
Summary of the method: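 Cells seeded at 500/well in DMEM + 10% FBS. Compounds pinned, 11 concentrations. 18 h, 37 degrees C/5% CO2. Caspase-Glo 3/7 added, 15 min RT dark, luminescence read.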

[4] = HPAF-II 12hr Apoptosis Induction qHTS against the NCATS CANVASS Library (AID 1347358)
Summary of the method: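 Cells plated at 500 per well are dosed with compound and incubated 12 hours at 37 degrees C. Caspase-Glo 3/7 reagent is added and, after 15 min at room temperature, luminescence proportional to caspase activity is measured.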

[5] = HPAF-II 18hr Apoptosis Induction qHTS against the NCATS CANVASS Library (AID 1347360)
Summary of the method: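 Seed HPAF-II cells at 500/well in DMEM + 10% FBS, pin-transfer compounds, incubate 18 hours at 37 degrees C/5% CO2, add Caspase-Glo 3/7 reagent, wait 15 min, read luminescence.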

[6] = HEK293 12hr Apoptosis Induction qHTS against the NCATS CANVASS Library (AID 1347361)
Summary of the method: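 Cells are seeded, dosed with an 11-point compound series and incubated 12 hours. Caspase-3/7 activity is detected by luminescent DEVD-substrate reagent after 15 minutes at room temperature.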

[7] = KB-3-1 Cancer Cell Toxicity qHTS against the NCATS CANVASS Library (AID 1347366); also: series mostly up to about 46 µM; nearly all actives have a fitted effect of over 75% in size
Summary of the method: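 Luminescence from CellTiter-Glo (10 min, room temperature) measured KB-3-1 viability after 72 hr compound exposure at 37C. Cells were seeded at 500/well and tested in an 11-point series.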

[8] = qHTS for ATAD5 Agonist screened against the NCATS CANVASS Library (AID 1347367);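 also: luciferase reporter driven by ATAD5 which rises upon DNA damage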
Summary of the method: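 HEK293T-ATAD5 luc reporter; 2000 cells/well; 5hr settle; cpd 11-pt qHTS; 16hr 37C 5% CO2 dark; viability by CellTiter-Fluor (AFC fluorescence); then luciferase luminescence, 30min RT.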

[9] = G06 Cancer Cell Toxicity qHTS against the NCATS CANVASS Library (AID 1347368); also: nearly all actives have a fitted effect of over 60% in size; also: potency is read from the fitted curve at half-maximal effect
Summary of the method: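 Cells were plated at 500 per well, then compounds were added over an 11-point range. After 72 hr at 37C, CellTiterGlo was added and luminescence measured as ATP content.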

[10] = MCF7 Cancer Cell Toxicity qHTS against the NCATS CANVASS Library (AID 1347369)
Summary of the method: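 Cells seeded at 500/well, then compound pinned. Plates incubated 72 hr at 37C, 5% CO2. CellTiterGlo added; luminescence read.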

[11] = qHTS for ATAD5 Antagonist screened against the NCATS CANVASS Library (AID 1347370);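 also: HEK293T cells carrying an ATAD5 luciferase reporter co-treated with 10 µM 5-fluorouridine; series mostly up to about 46 µM; nearly all actives have a fitted effect of over 65% in size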
Summary of the method: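 Compounds (11-point) co-dosed with 10 µM 5-FUrd for 16 h at 37 °C onto HEK293T-ATAD5 luciferase reporter cells. Viability measured by CellTiter-Fluor fluorescence, then ATAD5 reporter signal by luminescence.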

[12] = molecular target: Nuclear receptor subfamily 1 group I member 3 (Homo sapiens) (UniProt Q14994); test: qHTS for Constitutive Androstane Receptor (CAR) Agonist screened against the NCATS CANVASS Library (AID 1347373);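 also: every well also contained 1.5 µM PK11195 alongside the test compound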
Chain of Nuclear receptor subfamily 1 group I member 3 (Homo sapiens) (Q14994 whole entry, looked up): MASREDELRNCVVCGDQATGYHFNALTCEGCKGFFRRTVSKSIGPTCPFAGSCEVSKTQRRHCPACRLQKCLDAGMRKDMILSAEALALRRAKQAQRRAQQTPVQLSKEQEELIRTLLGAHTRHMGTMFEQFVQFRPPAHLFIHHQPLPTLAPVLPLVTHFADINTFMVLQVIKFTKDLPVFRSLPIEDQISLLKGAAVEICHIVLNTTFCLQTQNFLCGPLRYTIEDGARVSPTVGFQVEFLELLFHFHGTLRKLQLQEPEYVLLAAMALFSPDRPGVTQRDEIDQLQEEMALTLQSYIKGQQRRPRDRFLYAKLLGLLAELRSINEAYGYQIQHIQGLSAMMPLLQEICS
Summary of the method: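 Cells were plated and allowed to attach for 4hr, then dosed with compound in an 11-point series alongside 1.5uM PK11195. After 24hr at 37C, viability was measured fluorometrically and CAR-driven CYP2B6 reporter luminescence was recorded.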

[13] = 10-beta competent E. coli microbial cell viability qHTS against the NCATS CANVASS Library (AID 1347376); also: series mostly up to about 46 µM
Summary of the method: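 Bacterial suspension diluted to 0.2 OD was dosed with compounds, 11-point series, then held overnight at 37C. BacTiter-Glo reagent was added, and after 20 min at room temperature ATP-dependent luminescence was measured.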

[14] = qHTS for H2AX Agonists against the NCATS CANVASS Library (AID 1347378);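 also: phospho-H2AX S139 level in CHO-K1 lysates by TR-FRET emission ratio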
Summary of the method: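 CHO-K1, 1000 cells/well, o/n 37C; cpd several conc, 3 hr 37C, 0.76% DMSO; lyse 30 min RT; cryptate anti-pH2AX(S139) + d2 anti-H2AX, 24 hr RT; HTRF 665/620.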

[15] = Inflammasome Signaling qHTS Counterscreen: IL-1-beta AlphaLISA counterscreen against the NCATS CANVASS Library (AID 1347381);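 also: cell-free check with purified IL-1β in medium and no THP-1 cells; series mostly up to about 57 µM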
Summary of the method: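 Purified IL-1-beta (4 pg/well) + compound, 11-pt conc. series; acceptor beads 6 ug/mL + biotin-Ab 0.6 nM final, 1 h RT; SA-donor 24 ug/ml final, 30 min dark RT; read ex 680/em 615.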

[16] = qHTS for Activators of p53 Stress Response Pathway screened against the NCATS CANVASS Library (AID 1347388)
Summary of the method: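 p53RE-bla HCT-116 cells (4000/well) were plated 5 h at 37C, exposed to compounds for 16 h at 37C over an 11-point concentration series, then loaded with CCF4 for 2 h at room temperature; 460/530 nm emission ratio read.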

[17] = qHTS assay for small molecule disruptors of mitochondrial membrane potential screened against the NCATS CANVASS Library (AID 1347389); also: series mostly up to about 46 µM; nearly all actives have a fitted effect of over 60% in size
Summary of the method: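 Mitochondrial depolarization in HepG2 cells is scored as a falling aggregate-to-monomer fluorescence ratio after 1 hr compound exposure and 30 min staining with Mito-MPS dye at 37C, each compound tested as an 11-point titration.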

[18] = Secretion counterscreen for inhibitors of the SERCaMP assay screened against the NCATS CANVASS Library (AID 1347390);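 also: light from luciferase secreted into medium read as a measure of general secretion; series mostly up to about 77 µM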
Summary of the method: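 SH-SY5Y-GLuc STOP cells; 4 h attach; cpds 0.001 - 77 uM (qHTS, 11 pts), 20 h 37C/5% CO2; coelenterazine in glow buffer; luminescence, 5 s exposure.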

[19] = Viability qHTS for inhibitors of the SERCaMP assay screened against the NCATS CANVASS Library (AID 1347400); also: series mostly up to about 92 µM; nearly all actives have a fitted effect of over 70% in size
Summary of the method: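 Seed SH-SY5Y-GLuc SERCaMP MJH297 cells at 1000 per well, incubate 4 h, add compounds across an 11-point range, incubate 48 h at 37C, then add CellTiter-Glo and read luminescence.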

[20] = Redox Reaction Profiling qHTS: Assay Interference Panel against the NCATS CANVASS Library (AID 1347401)
Summary of the method: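 Quantitative HTS over an 11-point series was run in HEPES pH 7.3 with 50 mM NaCl, 200 uM DTT and 5 uM resazurin. Initial and 15-min resorufin fluorescence readings were taken.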

Measured: Potency

C=C[C@]1(C)CC[C@@H]([C@H](C)C(=O)CC=C(C)C)O1
inactive: all assays above

COc1ccc([C@@H]2c3cc4c(cc3C(=O)C(C)C2C)OCO4)cc1OC (some centres not stated)
not listed: [11] | [12] | [18]
inactive: all other assays above

CN1CC[C@@]23c4ccccc4N[C@@H]1[C@@]21CCN(C)[C@@H]3Nc2ccccc21
not listed: [9]
inactive: all other assays above

COc1cc2ccc(=O)oc2c(O)c1O[C@@H]1O[C@H](CO)[C@@H](O)[C@H](O)[C@H]1O
active: [9] 8.12 µM
not listed: [18]
inactive: all other assays above

C[C@@]12C[C@@H](C[C@@H]3C(=O)O[C@@H](c4ccoc4)[C@H](OC(=O)c4ccccc4)[C@@H]31)OC2=O
inactive: all assays above

C[C@@]12CCC[C@@](C)(C(=O)O)[C@H]1C[C@@H](O)[C@@]13C[C@@H](CC[C@@H]21)[C@](C)(O)C3
not listed: [13]
inactive: all other assays above

O=C1OC(CCO)c2cccc(O)c21 (configuration not stated)
not listed: [9] | [18]
inactive: all other assays above

CN1CC[C@]23c4ccccc4N[C@H]1[C@]21CCN(C)[C@H]3Nc2ccccc21
inactive: all assays above
